High-throughput results (PubChem BioAssay)
In the library only some 3.1% were active in any assay of this set; here they are far more common.
Statin myotox sup: protects C2C12 myotubes from simvastatin toxicity | ATP luminescence, 48 h; scaled: DMSO 0, geranylgeraniol control 100 | AID 602340 | rescue of ATP level, % at 7.49 µM | 330,000 tested, 0.78% active;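 active = mean ATP rescue above about 67%, or every replicate alone reaching that limit, limit read from the data, passing the limit was not always enough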;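 note: myotubes were challenged with 10 µM simvastatin during compound exposure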
GSIS activator: primary screen for activators of insulin secretion dependent on glucose, INS-1E cells, GLuc reporter luminescence | INS-1E GLuc reporter insulin secretion, 2-3 h | activation, % at 16.6 µM | 370,000 tested, 0.61% active | AID 743287;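 active = lowest replicate activation of at least 40%, so every replicate reaches that level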;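 note: 0% = median of neutral control wells and 100% = median of IBMX positive control wells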
Env fusion inh: inhibitors of HIV Env-mediated cell fusion. 360,000 tested, 1.1% active. inhibition, % at 12.3 µM. HeLa-JRFL Env/CEM21 cell fusion, luciferase;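 active = mean replicate inhibition score of at least 50 and every replicate individually at or above 50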;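 note: 0% = plate neutral controls and 100% = maraviroc near 300 nM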
EWS-Fli block: blocks EWS/Fli oncoprotein-driven transcription | A673 NR0B1-luciferase reporter, viability-normalised | AID 651661 | 350,000 tested, 0.67% active | inhibition, % at 12.6 µM;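 active = mean inhibition of at least 50% after viability correction, with every replicate also passing that limit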;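 note: firefly luciferase signal divided by Alamar Blue viability fluorescence both relative to DMSO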
PAX8 reporter: PAX8 transcriptional activity inhibition; RMG-I TPO-luciferase reporter, SteadyGlo, 24 h; inhibition, % at 12.6 µM; 360,000 tested, 1.2% active;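 active = mean replicate inhibition at least 60% with every replicate also reaching 60%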;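 note: luciferase light reporting Pax8 driven TPO promoter activity; plate controls were median of neutral control wells for no effect and mitoxantrone controls for full effect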
miR122 inh: miR-122 inhibition in Huh7 cells. Huh7 miR-122 Renilla luciferase sensor, 48 h; neutral wells = 0, positive control = 100. activation (reporter increase), % at 12.5 µM. 340,000 tested, 0.3% active. AID 602342;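 active = mean replicate activation score at least 90 and every replicate individually at or above 90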;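 note: higher luciferase means less miR-122 activity so hits act as miR-122 inhibitors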
The depositor's hits bear a star; . = not tested or not shown; [ ] = dose if it differs, or a comment.

SMILES | Statin myotox sup | GSIS activator | Env fusion inh | EWS-Fli block | PAX8 reporter | miR122 inh
O=C(N/N=C/c1cccc([N+](=O)[O-])c1O)c1cccs1 | . | -4 | -4 | 69* | 16 | .
C[C@H]1CN([C@@H](C)CO)C(=O)Cc2cc(NC(=O)Cn3cnnn3)ccc2O[C@H]1CN(C)Cc1ccc(C(F)(F)F)cc1 | 13 | -8 | 92*[16.7 µM] | 2 | -53 | -3[16.7 µM]
O=C(NCc1ccccc1)Oc1cccc(Cl)c1 | 106* | . | -33 | . | -17 | -3
C[C@H](C(=O)N(C)C[C@@H]1OCc2ccccc2-c2ccccc2C(=O)N([C@@H](C)CO)C[C@H]1C)c1ccccc1 | . | -9 | 59*[16.7 µM] | -7 | -27 | .
CC(O)c1nc2ccc(Cc3ccc4nc(C(C)O)[nH]c4c3)cc2[nH]1 (configuration not stated) | 3 | 46* | . | . | . | 8
OC(c1cc(-c2ccc(C(F)(F)F)cc2)nc(C(F)(F)F)c1)C1CCCCN1 (configuration not stated) | 13 | -29 | 2 | 35 | 88* | -30
Cc1ccccc1C(=O)NC1CCSC1=O (configuration not stated) | 1 | 121* | -5 | 5 | 4 | -5
C=CCC[C@@H](Cc1ccc(F)cc1)C(=O)OC[C@H](Cc1c[nH]c2ccccc12)NC(=O)[C@@H](CC=C)CC(=O)N[C@@H](CO)Cc1ccccc1 | -3 | -8 | 31 | 4 | 56 | -5
COc1ccccc1C#Cc1ccc2c(c1)[C@H]1[C@H](CCN1S(=O)(=O)c1ccc(C)cc1)[C@H](CO)N2 | 25 | 7 | . | 9 | 26 | 11[16.7 µM]
CCOc1ccc2nc(NCCNC(=O)Nc3cccc(C)c3)c(C#N)cc2c1 | -46 | 320* | 7 | . | 18 | -2
CCCNC(=O)C[C@@H]1CC[C@@H]2[C@@H](COc3ccc(NS(=O)(=O)CC)cc3C(=O)N2C)O1 | 2 | 1 | -12[16.7 µM] | 0 | -8 | 1[16.7 µM]
O=S(=O)(c1ccccc1C(F)(F)F)N1CCN(S(=O)(=O)c2ccccc2C(F)(F)F)CC1 | 113* | 2 | . | . | . | 2
CC(=O)c1cccc(NC(=O)NCc2ccccn2)c1 | -1 | . | . | -51 | . | 13
CCOc1ccc2nc(NCCNC(=O)Nc3ccccc3)c(C#N)cc2c1 | -11 | 200* | -73 | . | 8 | -22
COc1cccc(NC(=O)Nc2cccc(C(=O)O)c2)c1 | 14 | 2 | 71* | 75* | 80* | -6
O=C(Nc1cccc(-n2cnnn2)c1)c1cc2ccccc2o1 | 5 | 14 | -19 | . | -13 | .
Cc1ccc(-c2ccc([C@@H]3[C@@H](CO)N4C(=O)CN(C(=O)c5cccnc5)C[C@@H]34)cc2)cc1 | . | 2 | . | 13 | -3 | .
Nc1c(C(=O)Nc2ccc3c(c2)OCCO3)nnn1Cc1ccc(Cl)cc1 | 20 | 45* | -167 | -113 | -271 | 15
O=C(Nc1ccccc1)Nc1ncc([N+](=O)[O-])s1 | -213 | -57 | 38 | 14 | 85* | -12
COc1cccc(C(C(=O)NCc2ccccc2)N2CCN(C(=O)C3CCCO3)CC2)c1OC (configuration not stated) | . | 43* | -12 | -5 | -22 | .
C[C@@H]1CN([C@@H](C)CO)C(=O)c2cc(NC(=O)Nc3ccccc3)ccc2O[C@@H](C)CCCCO[C@@H]1CN(C)CC1CCCCC1 | . | 1 | -1[16.7 µM] | 10 | 35 | 13[16.7 µM]
CCC12C(=O)C(CC)(C(c3ccccc3)=C1c1ccccc1)[C@@H]1C(=O)N(c3ccc(C)cc3)C(=O)C12 (some centres not stated) | . | 1 | 92* | -2 | 22 | .
CCN(CC)c1nc(C#N)cc(-c2ccc(OC)cc2)n1 | 109* | . | . | . | . | 13
CNC(=O)OCc1nc(SSC(C)(C)C)n(C)c1COC(=O)NC | . | . | -204 | 67* | 20 | 13
CCOC(=O)/C=c1\s/c(=C\c2ccc3c(c2)OCCO3)c(=O)n1CC(=O)NCC1CCCO1 (configuration not stated) | 110* | -7 | . | . | . | 2
SMILES | Statin myotox sup | GSIS activator | Env fusion inh | EWS-Fli block | PAX8 reporter | miR122 inh
C[C@@H]1CN([C@H](C)CO)C(=O)c2cc(/C=C/c3ccccc3)cnc2O[C@@H]1CN(C)S(=O)(=O)c1cccs1 | 8 | -11 | 12[16.7 µM] | -6 | . | .
COc1ccc(OC)c(S(=O)(=O)N2CCC(C(=O)Nc3cccc(C)c3)CC2)c1 | . | -5 | . | 7 | . | .
C[C@@H]1CN([C@H](C)CO)C(=O)c2cc(NC(=O)Cc3ccccc3)ccc2O[C@@H](C)CCCCO[C@H]1CN(C)Cc1ccc(Cl)c(Cl)c1 | -16 | -22 | 26[16.7 µM] | 9 | 97* | -5[16.7 µM]
COc1cccc(NC(=O)N[C@H]2CC[C@H](CC(=O)NCc3ccccn3)O[C@@H]2CO)c1 | -5 | 2 | 19[16.7 µM] | -5 | 7 | .
Cc1cccc(C(C)C)c1NC(=O)c1ccc(CN(c2ccccc2)S(=O)(=O)c2ccccc2)cc1 | . | -22 | 60* | . | -10 | 12
C[C@@H]1CN([C@@H](C)CO)C(=O)c2cc(NC(=O)CCC(F)(F)F)ccc2O[C@@H](C)CCCCO[C@H]1CN(C)C(=O)Nc1cccc2ccccc12 | . | -26 | 15[16.7 µM] | 39 | 24 | 61[16.7 µM]
COC(=O)[C@]12C[C@H](CC(=O)N3CCN(C(=O)c4ccco4)CC3)C(=O)N(Cc3ccc4c(c3)OCO4)C1=C[C@H](C(C)(C)C)O[C@@H]2C | . | -18 | 4 | 7 | 58 | .
COc1ccc(F)cc1CSc1nnnn1-c1ccc(O)cc1 | 14 | -10 | 26 | 8 | 25 | -6
O=C(CN1C(=O)c2ccccc2S1(=O)=O)c1ccccc1 | . | . | . | . | . | 2
O=C(c1ccccc1)N1CC[C@@H]2[C@H]1c1cc(C#CC3CCCCC3)ccc1N[C@@H]2CO | . | -4 | . | . | . | .
C[C@@H]1CCCCO[C@@H](CN(C)Cc2ccc(C(F)(F)F)cc2)[C@@H](C)CN([C@H](C)CO)C(=O)c2cc(NC(=O)Cc3ccccc3)ccc2O1 | 61 | -8 | 1[16.7 µM] | -12 | 7 | 12[16.7 µM]
O=C(COc1ccccc1)Nc1nn[nH]n1 | 112* | . | 7 | . | 15 | 8
CC1CCc2c(sc(NC(=O)CSc3ncn[nH]3)c2C#N)C1 (configuration not stated) | . | 13 | 65* | 64* | 26 | 6
C/C=C/c1cnc2c(c1)C(=O)N([C@H](C)CO)C[C@H](C)[C@H](CN(C)Cc1cncnc1)O2 | 4 | 12 | -11[16.7 µM] | -1 | . | .
O=C(COc1ccc(-n2cnnn2)cc1)Nc1ccc(F)c(F)c1 | -3 | 0 | 74* | 3 | 10 | -7
O=C1N[C@@H](Cc2c[nH]c3ccccc23)COC(=O)[C@H](Cc2ccc(F)cc2)C/C=C\C[C@H]1CC(=O)N(CCO)Cc1ccccc1 | -33 | -17 | -18 | 3 | 12 | .
C[C@@H]1CCCCO[C@@H](CN(C)C(=O)Nc2cccc3ccccc23)[C@H](C)CN([C@H](C)CO)C(=O)c2cc(NS(=O)(=O)c3ccc(F)cc3)ccc2O1 | . | -3 | 12[16.7 µM] | 6 | 93* | -9[16.7 µM]
Nc1nc(Cl)nc2c1ncn2C1OC(CO)C(O)C1O (configuration not stated) | 13 | 9 | . | 10 | . | -4
C[C@@H]1CN([C@@H](C)CO)C(=O)c2cccc(NS(=O)(=O)c3ccccc3)c2O[C@@H]1CN(C)Cc1ccc(Cl)c(Cl)c1 | -16 | -9 | 73*[16.7 µM] | -7 | -21 | -11[16.7 µM]
